# GBA enhancer: GBA activity enhancers in patient fibroblasts, primary screen, cell-based. Lysosomal acid glucosylceramidase (Homo sapiens), P04062. L444P Gaucher fibroblasts, 4-MU-glucoside fluorescence, 3 days. 30,000 tested, 0.44% active. activation, % at 10 µM; in the data active means activation above about 65%;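 further: 0% = vehicle wells and 100% = positive control wells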
# Target sequence (P04062 whole entry L483P): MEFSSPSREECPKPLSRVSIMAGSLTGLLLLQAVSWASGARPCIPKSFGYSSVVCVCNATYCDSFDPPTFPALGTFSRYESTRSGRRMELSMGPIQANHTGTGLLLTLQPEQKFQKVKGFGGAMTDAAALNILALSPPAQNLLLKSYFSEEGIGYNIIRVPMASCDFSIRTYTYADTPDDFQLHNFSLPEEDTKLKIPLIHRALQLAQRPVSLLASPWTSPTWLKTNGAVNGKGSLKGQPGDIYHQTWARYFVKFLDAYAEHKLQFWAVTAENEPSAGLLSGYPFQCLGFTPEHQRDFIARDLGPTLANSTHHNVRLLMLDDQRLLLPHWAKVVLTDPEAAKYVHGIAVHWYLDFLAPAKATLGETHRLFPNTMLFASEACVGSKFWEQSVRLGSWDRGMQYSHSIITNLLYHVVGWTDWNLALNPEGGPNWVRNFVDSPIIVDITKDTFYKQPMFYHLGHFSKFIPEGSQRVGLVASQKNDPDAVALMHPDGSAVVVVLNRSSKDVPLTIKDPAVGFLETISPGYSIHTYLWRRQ
# * hit, by the source's call. This excerpt belongs to a sample that is enriched for hits.
SMILES,GBA enhancer
O=C(Nc1ccc(F)cc1)c1cc(S(=O)(=O)N2CCCCC2)cs1,-9
Cc1cc2ccccc2c(=O)n1CC(=O)NCC(=O)N1CCN(c2ccccc2)CC1,75*
Cc1nnc(NC(=O)C2CCCN(c3ncccn3)C2)s1 (configuration not stated),-3
CC(C)(C)NC(=O)CSc1nncn1NCc1ccccc1,68*
CCOC(=O)C1CCCN(CCC(=O)Nc2ccc(F)c(F)c2)C1 (configuration not stated),-16
Cc1cc(C)nc(NCC(O)CNc2ccccc2Cl)n1 (configuration not stated),-33
O=C(Nc1cccc(Cl)c1)Nc1nccs1,-49
Nc1nc(-c2ccc(Cl)cc2)nn1C(=O)c1cccnc1,15
Cc1cccc(NC(=O)c2cnc3n(c2=O)CCS3)c1,-8
N#Cc1c2n(c3c(=O)n(Cc4ccccc4Cl)cnc13)CCCCC2,68*
Nn1cnnc1SC1CCCCC1NS(=O)(=O)c1ccccc1 (configuration not stated),-42
Cc1ccc(CNn2cnnc2SCC(=O)NC(C)(C)C)cc1,-22
Cc1cc(-c2nnc(SCc3cccnc3)o2)no1,86*
Cc1cc(C)nc(-n2nc(C)cc2Nc2ccccc2)n1,1
CCOC(=O)c1ccc(NC(=O)CSc2nnc(C)n2-c2ccccc2)cc1,9
Fc1ccc(C(c2nnnn2Cc2ccccc2)N2CCSCC2)cc1 (configuration not stated),11
COc1ccc(S(=O)(=O)NCC(=O)N(CC(=O)NCC2CCCO2)c2ccccc2C)cc1 (configuration not stated),72*
Cc1ccc(OCCCC(=O)Nc2ccc(S(=O)(=O)Nc3cc(C)on3)cc2)cc1,-15
Cc1occc1-c1nnc(SCC(=O)NCc2cccs2)n1-c1ccc(F)cc1,5
COc1ccc(CC2NCCC3(O)CCCCC23)cc1 (configuration not stated),-20
Cc1cccc(OCCCC(=O)O)c1C,-12
CCN1CCN(CCCNC(=O)C(NC(=O)C2CCC(C)CC2)C(C)C)CC1 (configuration not stated),12
CCOc1cc(-c2noc(-c3ccncc3)n2)cc(Br)c1OC,0
Cc1nnc(SCC(=O)NC(C)(C)C)n1CCc1ccccc1,-7
O=C(C1CCC1)N1CCc2cc(S(=O)(=O)N3CCc4ccccc4C3)ccc21,4
SMILES,GBA enhancer
CCOc1ccccc1-n1c(SCC(N)=O)nnc1-c1ccc(O)cc1,116*
O=C(O)CCCCCNC(=O)c1ccncc1,-13
Cc1ccc(C2NC(=O)NC(O)(C(F)(F)F)C2C(=O)c2cccs2)o1 (configuration not stated),-1
CCOC(=O)N1CCN(C(=O)c2ccc3c(=O)n(Cc4ccc(OC)cc4)c(=S)[nH]c3c2)CC1,-35
CCOc1ccccc1N1CCN(C(=O)c2cc3c(s2)CCC3)CC1,-14
c1ccc(Cn2c(SCc3nc4ccccc4s3)nnc2-c2ccco2)cc1,127*
CC(C)n1c(SCC(N)=O)nc2c1c(=O)[nH]c(=O)n2C,12
CCCCN(CCCC)CCCOC(=O)c1ccc(N)cc1,-37
Cc1nnc(SC(C)C(=O)Nc2ccc(S(=O)(=O)N3CCCCCC3)cc2)s1 (configuration not stated),15
Cn1c(Cc2ccccc2)nnc1SCC(=O)NC1CCCCC1,-2
Cc1ccccc1OCC(=O)N(Cc1cccs1)C1CCS(=O)(=O)C1 (configuration not stated),147*
COC(=O)c1ccc(Oc2nc(Nc3ccccc3)nc(N(C)C)n2)cc1,3
O=C1CCC(=O)N1CCCCCc1nc(-c2ccccc2)no1,-4
Cc1ccccc1CS(=O)(=O)Cc1ccc(C(=O)NCc2ccco2)o1,171*
CCOC(=O)NC(CC(=O)O)c1ccc(OCC)cc1 (configuration not stated),81*
CC(C)n1c(=S)[nH]c2c1c(=O)[nH]c(=O)n2C,136*
O=S(=O)(NC1CC1)c1cccc(S(=O)(=O)N2CCCC2)c1,-17
Cc1ccc(-c2nnn(CC(=O)Nc3ccccc3N3CCOCC3)n2)cc1,-18
COc1ccc(C(CC(=O)O)NC(=O)c2cccs2)cc1 (configuration not stated),-2
O=S(=O)(c1ccccc1)c1cccc(S(=O)(=O)N2CCCCC2)c1,-12
COc1ccccc1C(=O)NCCCn1cc(Br)c(C)n1,2
COc1ccc(NC(=O)CSc2nc3c(c(=O)n2-c2ccc(F)cc2)SCC3)c(OC)c1,20
Cc1cccn2c(=O)c(C=Nc3ccccc3)c(NCCO)nc12,-23
C(=N\c1nc2ccccc2n1CCN1CCOCC1)/c1cccs1,5
COC(=O)CSc1nnc(-c2ccco2)n1Cc1ccco1,-2
SMILES,GBA enhancer
CC(C)(C)NC(=O)C(c1ccc(OCC(N)=O)cc1)N(C(=O)c1cccnc1)C1CC1 (configuration not stated),36
Cc1cccc2sc(NC(=O)CN(C)S(=O)(=O)c3cccs3)nc12,76*
CCC(Sc1nc(C)cc(=O)[nH]1)C(=O)Nc1nnc(C)s1 (configuration not stated),-21
CCOc1ccccc1-n1c(SCC(=O)N(CC)CC)nnc1-c1ccccn1,0
CCCCOC(=O)C1=C(C)Nc2ncnn2C1c1ccc(OCC)c(OC)c1 (configuration not stated),-21
CCC(c1nnc(SCc2nc3ccccc3s2)n1Cc1ccccc1)N(C)C (configuration not stated),0
Cc1ccn2cc(C(=O)Nc3ccccc3N3CCOCC3)nc2c1,92*
Cn1c(-c2ccc(Br)o2)nc2ccccc21,5
CC(C)=CC(=O)OCC(=O)Nc1ccccc1Cl,2
O=C(Cn1[nH]c(=O)c2ccccc2c1=O)OCC(=O)N1CCc2ccccc2C1,5
CC(=O)N1C(C(=O)O)CSC1c1cccc(C)c1 (configuration not stated),122*
N#CC1=C(N)Oc2n[nH]c(-c3cccs3)c2C1c1cccnc1 (configuration not stated),13
O=C(O)Cn1cccc1C(=O)c1ccccc1,-18
COc1cccc(C(=O)/C=C/Nc2cc(C)ccc2O)c1,-9
c1coc(-c2nc3nc4ccccc4nc3n2CC2CCCO2)c1 (configuration not stated),17
O=C(COC(=O)C12CC3CC(CC(C3)C1)C2)N1CCN(S(=O)(=O)c2ccccc2)CC1,-19
O=C(NCCCn1ccnc1)Nc1ccc(Cl)cc1,122*
Cc1nc(CNS(=O)(=O)c2cc(F)ccc2F)cs1,-22
COc1cccc(-c2n[nH]c(=S)n2Cc2ccco2)c1OC,6
CCOc1ccc(-c2nc(-c3ccc(OC)cc3)no2)cc1OCC,1
CC1CCN(C(=O)COC(=O)c2n[nH]c3ccccc23)CC1,-4

# Assay outcomes deposited in PubChem by The Scripps Research Institute Molecular Screening Center.
